# Granule exo inh – blocks lytic granule exocytosis; TALL-104 LAMP-1 surface exposure, flow cytometry; cells stimulated with thapsigargin and PMA; actives 0.66% (n = 360,000); inhibition, % at 10 µM;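 active means inhibition above about 55%, limit read from the data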
# ABCB6 inh 2 – blocks the human ABCB6 transporter; fluorescence ratio to DMSO, % at 10 µM; actives 0.19% (n = 360,000); Q9NP58; AID 602162; K562-ABCB6 porphyrin accumulation, flow cytometry, 1 h; hits give low values;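 active means fluorescence ratio to DMSO below 75%, the collection mean minus 3 SD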;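 further: signal is porphyrin accumulated inside mitochondria; lower ratio means ABCB6 inhibition with less porphyrin fluorescence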
# Target sequence (Q9NP58 whole entry, looked up): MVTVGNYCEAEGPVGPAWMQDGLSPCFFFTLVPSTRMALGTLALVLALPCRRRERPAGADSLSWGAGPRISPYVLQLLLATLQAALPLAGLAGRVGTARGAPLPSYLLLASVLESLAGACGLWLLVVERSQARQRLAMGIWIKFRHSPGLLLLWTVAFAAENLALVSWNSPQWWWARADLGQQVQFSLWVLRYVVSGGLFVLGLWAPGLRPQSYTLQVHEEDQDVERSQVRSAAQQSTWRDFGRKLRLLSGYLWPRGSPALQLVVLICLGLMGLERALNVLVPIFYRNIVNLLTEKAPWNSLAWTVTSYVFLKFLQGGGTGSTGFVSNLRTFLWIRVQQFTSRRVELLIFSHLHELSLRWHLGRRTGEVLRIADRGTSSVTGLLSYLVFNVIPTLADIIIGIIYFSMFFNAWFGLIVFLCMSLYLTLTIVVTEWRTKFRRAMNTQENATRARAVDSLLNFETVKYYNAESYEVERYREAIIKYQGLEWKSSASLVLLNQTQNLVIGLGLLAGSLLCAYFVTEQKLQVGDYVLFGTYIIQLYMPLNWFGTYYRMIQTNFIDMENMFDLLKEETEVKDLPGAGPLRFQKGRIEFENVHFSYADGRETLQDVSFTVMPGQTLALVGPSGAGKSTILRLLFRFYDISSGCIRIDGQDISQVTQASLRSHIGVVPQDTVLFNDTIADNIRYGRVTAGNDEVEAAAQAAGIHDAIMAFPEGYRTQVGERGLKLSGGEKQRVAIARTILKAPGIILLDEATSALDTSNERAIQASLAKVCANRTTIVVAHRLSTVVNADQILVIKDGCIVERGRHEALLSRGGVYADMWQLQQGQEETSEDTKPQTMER
# Myeloid diff MLP – myeloid differentiation induction | AID 624256 | ER-HoxA9 myeloid progenitors, lysozyme-GFP differentiation, flow cytometry | calls only at 10 µM | actives 1% (n = 360,000);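 active means normalized GFP-positive differentiation at or above the plate's own cutoff, the solvent-only control mean plus 3 SD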;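 further: cells exposed to compound for four days before flow analysis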
# Myeloid diff CP1 – myeloid differentiation induction; actives 2% (n = 2,300); shares compounds with Myeloid diff MLP; AID 651706; calls only; ER-HoxA9 myeloid progenitors, GFP/Mac1 double-positive flow;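 active means share of green or green-and-red cells above 9 and 9% in run 1 or 4 and 3% in run 2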
# GFP autofluor – compound fluorescence in myeloid differentiation counter-screen. shares compounds with Myeloid diff MLP. ER-HoxA9 myeloid progenitors, no estrogen, GFP autofluorescence flow cytometry; vehicle wells 0%, positive control 100%. fluorescence response, % (concentration not given with the values). actives 7.4% (n = 2,300);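 active means over 5% cells positive for green fluorescent reporter, or over 2% positive for both it and APC stain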
# Numbers stand for hits; - = inactive; ? = inconclusive; . = no result shown; + = active, no number. Most compounds without a hit are left out; they make up all but 1.8% or so of the library.
SMILES,Granule exo inh,ABCB6 inh 2,Myeloid diff MLP,Myeloid diff CP1,GFP autofluor
CCCCCc1cc(=O)oc2c(C(CCN3CCCC(C)C3)c3cc(OC)c(OC)c(OC)c3)c(OC)cc(OC)c12 (stereo unspecified),-,-,?,.,.
COc1cc(S(=O)(=O)n2ccc(C)n2)c(OC)cc1Cl,-,-,+,-,-
Nc1nc(CCl)nc(Nc2ccc3ccccc3c2)n1,-,-,?,.,.
Cc1cccc(-n2c(CNC(=O)COc3ccccc3)nnc2SCC(=O)Nc2nccs2)c1,-,-,-,-,5.4
O=C(CN1c2cccc3cccc(c23)S1(=O)=O)Nc1ccc(F)c(F)c1F,-,-,-,.,.
Cc1ccc(S(=O)(=O)c2nnn3c2nc(NC2CCN(Cc4ccccc4)CC2)c2ccccc23)cc1C,-,-,?,.,.
CC12CCC(C(=O)CC1=O)C2(C)C (stereo unspecified),-,-,-,.,.
CN(C)c1ccc(/C=C2\Oc3ccc(C#Cc4cccc(N)c4)cc3C2=O)cc1,-,-,-,-,98
Cc1nc2ccccc2n1CC(O)COCC1CC=CCC1 (stereo unspecified),-,-,+,-,-
COc1ccc(NC(=O)c2c(C)nn(Cc3ccccc3)c2Cl)cc1S(=O)(=O)N1CCOCC1,-,-,-,.,.
C#CCOCCOCCOCCNc1nc(N2CCN(C(=O)[C@H](C(C)C)n3cc(CCO)nn3)CC2)nc(N2CCN(C(=O)[C@H]([C@@H](C)CC)n3cc(CCC(=O)O)nn3)CC2)n1,-,-,-,.,.
CC(=O)Nc1ccc(NC(=O)C2(C)Cc3c(-c4cccc(C(F)(F)F)c4)ccnc3O2)cc1 (stereo unspecified),-,-,-,.,.
CN(Cc1cnc2nc(N)nc(N)c2n1)c1ccc(C(=O)NC(CCC(=O)O)C(=O)O)cc1 (stereo unspecified),-,-,.,.,.
COC(=O)CSc1nnc(CNc2ccc(OC)cc2)n1C,-,-,+,-,-
O=C(O)C[C@H]1c2ccc(C(F)(F)F)cc2S(=O)(=O)N1Cc1ccccc1,-,-,-,.,.
COC(=O)C[C@H]1CC[C@@H](NC(=O)Nc2c(C)noc2C)[C@@H](CO)O1,-,.,-,.,.
COc1ccc2sc(N(CCCN(C)C)C(=O)c3ccc(S(=O)(=O)N4CCCC4)cc3)nc2c1,-,-,-,.,.
Cc1nc(SCC(=O)Nc2ccccc2C(F)(F)F)c2c(=O)n(C)c(=O)n(C)c2n1,-,-,+,-,-
Cc1nc2cc(Oc3nc(NCCN(C)C)nc4ccsc34)ccc2s1,?,-,+,-,-
Cc1c(NC(=O)[C@@H](NC(=O)c2ccc(Cl)c([N+](=O)[O-])c2)C(C)C)c(=O)n(-c2ccccc2)n1C,-,-,-,.,.
O=C(C[n+]1cc(-c2ccc(Cl)cc2)n2c1CCC2)N1c2ccccc2Sc2ccccc21,-,-,-,.,.
CN(C)S(=O)(=O)Oc1ccsc1C(=O)Nc1cccc(Cl)c1Cl,-,-,-,-,-
COC(=O)c1ccc(-n2c(CCC(=O)O)ccc2-c2ccccc2)cc1,-,-,-,.,.
Cc1nc(SCC(=O)N(C)C2CCS(=O)(=O)C2)c2ccccc2n1 (stereo unspecified),-,-,-,.,.
CC(C)(C)n1nnnc1C(c1ccccc1)N1CCN(c2ncccc2C(F)(F)F)CC1 (stereo unspecified),-,-,-,.,.
SMILES,Granule exo inh,ABCB6 inh 2,Myeloid diff MLP,Myeloid diff CP1,GFP autofluor
CN(Cc1ccccc1)CC(O)COc1ccc(CNCCc2cccnc2)cc1 (stereo unspecified),-,-,-,.,.
CCCOc1ccc(/C=C/C(=O)N2CCN(C(=O)c3ccco3)CC2)cc1OC,-,-,-,.,.
O=C(NCCc1ccccc1)C(=O)NCC1CCCN1S(=O)(=O)c1ccccc1 (stereo unspecified),-,-,+,-,-
CCn1c(=N)n(CC(=O)c2ccc(Br)s2)c2ccccc21,-,-,-,.,.
CCOC(=O)C1(C)NC(c2ccccc2F)C2C(=O)N(CC)C(=O)C21 (stereo unspecified),-,-,-,.,.
CC1CCN(C(=O)CCNS(=O)(=O)c2ccc3c(c2)oc(=O)n3C)CC1,-,-,-,.,.
CCN1CCN(c2ncnc3c2nnn3Cc2ccccc2)CC1,-,-,-,.,.
CCN1C(=O)[C@H]2[C@@H](c3ccc(C)cc3)N[C@]3(CCCN(Cc4cccn4C)C3=O)[C@H]2C1=O,-,-,-,.,.
COc1ccc(C2=NN(C(=O)CSc3nnc(-c4ccccc4F)o3)C(c3ccco3)C2)cc1 (stereo unspecified),-,-,-,-,-
